Screening results as filed in PubChem BioAssay.
An excerpt weighted towards active compounds, which were near 19% of everything screened.
IL-1B inflam inh – inhibitors of inflammasome signaling (IL-1 beta secretion). THP-1 LPS/ATP IL-1B secretion, AlphaLISA, 16 h; stronger effect = lower value. activity change, % at 57.5 µM. 360,000 tested, 4.7% active. AID 743279; in the data active means activity change below about -50%; inconclusive means mostly about -30% to -49%
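THP-1 cells pretreated 1 hr with compounds (up to 57.5 uM final), then stimulated with LPS (250 ng/mL final) plus ATP (1.25 mM final); secreted IL-1B measured by AlphaLISA after 16 hr, decreased signal indicating inhibition.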
DT40 TDP1 no CPT – qHTS for Inhibitors of human tyrosyl-DNA phosphodiesterase 1 (TDP1): qHTS in cells in absence of CPT; DT40 Tdp1-/- hTDP1 cells, no CPT, ATP luminescence, 48 h; Potency, µM (highest dose often 46.2 µM), most hits filed as inhibitors; 420,000 tested, 15% active; further: nearly all actives have a fitted effect of over 55% in size
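Camptothecin absent (DMSO only). Human TDP1-complemented DT40 knockout cells, 400 cells/well, 37 °C for minimum 48 hr; ATP measured via CellTiter-Glo, 30 min dark incubation, luminescence.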
Giardia kill – Giardia lamblia killing. Giardia lamblia trophozoite viability. activity change, % at 7.66 µM, hits read low. 340,000 tested, 0.15% active; in the data active means activity change below about -80%; inconclusive means between about -30% and that limit;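 further: parasites exposed to compound for two days anaerobically before the ATP read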
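Anaerobic 48 hrs incubation at 37 deg C of 100 trophozoites/well with test compounds; ATPLite 1-Step luminescence, 15-30 min RT, reports cellular ATP as viability.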
ELG1 repair inh – blocks ELG1-dependent DNA repair in HEK293T cells. 330,000 tested, 2.3% active. HEK293T ELG1-luciferase reporter, luminescence, 16 h; DNA damage induced by 5-fluorouridine. AID 504467. Potency, µM (doses to about 46.1 µM), usual class: inhibitors; further: nearly all actives have a fitted effect of over 55% in size
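HEK293T cells expressing luciferase-tagged ELG1 (2,000/well) received 5-Fluorouridine plus compound or DMSO for 16 hr at 37 °C. Luciferase was read by ONE-Glo luminescence after 30 min at room temperature.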
TDP1 cell CPT – growth inhibition of DT40 Tdp1-/-;hTDP1 cells with camptothecin (screen for TDP1 inhibitors); chicken DT40 Tdp1-/-;hTDP1 cells + 20 nM CPT, ATP luminescence, 48 h; AID 686979; Potency, µM (highest dose often 46.2 µM), most hits filed as inhibitors; 420,000 tested, 12% active; further: nearly all actives have a fitted effect of over 55% in size
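Chicken DT40 Tdp1-/- cells stably complemented with human TDP1 were seeded at 400 cells/well in medium containing 20 nM camptothecin, exposed to pin-transferred compounds, and grown at 37 °C for at least 48 hr. Viability was read as ATP luminescence.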
TDP1 inh – TDP1 (human) enzyme inhibition. Q9NUW8. recombinant TDP1, AlphaScreen DNA substrate cleavage. Potency, µM (titrated, usually from 130 µM), usual class: inhibitors. 350,000 tested, 0.28% active. AID 485290; further: nearly all actives have a fitted effect of over 40% in size
Target sequence (Q9NUW8 whole entry, looked up): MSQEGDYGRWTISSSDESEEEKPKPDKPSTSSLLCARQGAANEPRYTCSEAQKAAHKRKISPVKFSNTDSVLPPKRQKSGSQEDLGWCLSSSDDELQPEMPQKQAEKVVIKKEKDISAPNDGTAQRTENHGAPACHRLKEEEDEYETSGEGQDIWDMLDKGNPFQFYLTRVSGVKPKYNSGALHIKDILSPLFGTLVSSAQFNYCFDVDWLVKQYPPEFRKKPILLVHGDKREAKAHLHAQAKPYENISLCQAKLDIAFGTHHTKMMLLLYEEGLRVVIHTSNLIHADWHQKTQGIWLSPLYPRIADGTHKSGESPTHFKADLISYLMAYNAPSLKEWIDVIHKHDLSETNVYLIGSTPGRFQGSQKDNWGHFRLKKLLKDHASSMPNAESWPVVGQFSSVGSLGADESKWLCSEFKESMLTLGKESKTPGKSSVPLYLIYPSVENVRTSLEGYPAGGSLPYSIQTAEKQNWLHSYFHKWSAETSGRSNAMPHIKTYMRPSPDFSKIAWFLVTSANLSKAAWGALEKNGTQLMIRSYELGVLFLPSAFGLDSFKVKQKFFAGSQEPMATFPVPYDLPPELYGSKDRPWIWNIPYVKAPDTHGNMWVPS
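E. coli-derived human Tdp1, 1 nM final. Cpd preinc 15 min RT; substrate 15 nM final, 5 min RT; AS bead mix 10 ug/ml final, 10 min RT. Signal loss = tyrosine-FITC cleavage. No-enzyme wells = max signal.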
Numbers stand for hits; ! = not active in a repeat; [ ] = dose if it differs, or a comment. Unless noted, the call rests on the fitted dose curve; in most records, active means well fitted curve in the direction sought with a large enough effect; inconclusive means small, poorly fitted or top-dose-only effect, or another doubt; inactive means no such curve, though single readings can be large; an effect the other way counts as inactive or inconclusive.

Screening O=C1CS[C@@H](c2ccccc2Cl)c2cc(Cl)ccc2N1 returned DT40 TDP1 no CPT inconclusive, TDP1 cell CPT inactive and TDP1 inh inactive.
Screening CCCCNC(=O)n1c(NC(=O)OC)nc2ccccc21 returned TDP1 inh inactive.
CCOP(=O)(c1ccccc1)C(O)c1ccc([N+](=O)[O-])cc1 (stereo not given) was read as IL-1B inflam inh inactive, DT40 TDP1 no CPT inactive, Giardia kill inactive, ELG1 repair inh inconclusive and TDP1 cell CPT inactive.
For NCC[C@H](O)C(=O)N[C@H]1C[C@@H](N)[C@@H](O[C@H]2O[C@@H](CN)[C@@H](O)[C@@H](O)[C@@H]2N)[C@@H](O[C@H]2O[C@@H](CO)[C@@H](O)[C@@H]2O)[C@@H]1O the results were TDP1 inh inactive[21 µM].
COc1ccc(S(=O)(=O)N(C)C[C@H]2Oc3c(NC(=O)NC4CCCCC4)cccc3C(=O)N([C@H](C)CO)C[C@@H]2C)cc1 was read as IL-1B inflam inh -55.3, DT40 TDP1 no CPT inconclusive, Giardia kill inactive, ELG1 repair inh inconclusive, TDP1 cell CPT inconclusive and TDP1 inh inactive.
O=c1c2ccccc2nc(-c2ccccc2)n1-c1ccc(O)cc1 was read as IL-1B inflam inh inactive, DT40 TDP1 no CPT inconclusive, Giardia kill inactive, ELG1 repair inh inconclusive, TDP1 cell CPT inconclusive and TDP1 inh inactive.
For O=C1N[C@H](Cc2ccccc2)C(=O)N2[C@@H]3[C@H](C[C@@H]12)c1ccccc1N3OOSc1ccccc1 the results were IL-1B inflam inh inactive, DT40 TDP1 no CPT 18.4µM, Giardia kill inconclusive and TDP1 cell CPT 16.4µM.
For O=C(c1ccc2c(c1)N(Cc1ccc(F)cc1)C(=O)c1ccccc1S2)N1CCC2(CC1)OCCO2 the results were DT40 TDP1 no CPT 16.4µM, TDP1 cell CPT 16.4µM and TDP1 inh inactive.
CNC1[C@@H](O)C(OC2C(N)C[C@H](N)[C@@H](O[C@@H]3OC(C(C)O)C(O)C(O)C3N)C2O)OC[C@]1(C)O (stereo not given in full) was read as DT40 TDP1 no CPT inactive, TDP1 cell CPT inconclusive and TDP1 inh inactive.
CCOP(=O)(OCC)c1cc(C)c(O)c(C(C)(C)C)c1 was read as IL-1B inflam inh inactive, DT40 TDP1 no CPT inconclusive, Giardia kill inactive, ELG1 repair inh inactive and TDP1 cell CPT inconclusive.
`O=CN1CCCCC1C1CC[C@H]2CCCCN2C1` (stereo not given in full) gave DT40 TDP1 no CPT inactive, TDP1 cell CPT inactive and TDP1 inh inactive.
`COC(=O)c1cn(S(=O)(=O)c2ccccc2)c2ccccc12` gave IL-1B inflam inh inactive, DT40 TDP1 no CPT 25.9µM, Giardia kill inactive, ELG1 repair inh inactive and TDP1 cell CPT inconclusive.
For C[C@]12CC[C@H]3[C@@H](CCC4=CC(=O)CC[C@@]43C)[C@@H]1CC[C@@H]2C(=O)CO the results were IL-1B inflam inh inactive, DT40 TDP1 no CPT 10.3µM, Giardia kill inactive, ELG1 repair inh inactive, TDP1 cell CPT inconclusive and TDP1 inh inactive.
NCCCP(=O)(O)CC1CCCCC1 was read as DT40 TDP1 no CPT inactive, TDP1 cell CPT inactive and TDP1 inh inactive.
`c1ccc(C2CO2)cc1` (stereo not given) gave TDP1 inh inactive.
CCN1CCN(c2ccc(N)cc2C)CC1 was read as IL-1B inflam inh inactive, DT40 TDP1 no CPT 13µM, Giardia kill inactive, ELG1 repair inh inactive, TDP1 cell CPT 12µM and TDP1 inh inactive.
For Cc1nn(-c2nccs2)c2c1C(=O)CC(C)(C)C2Br (stereo not given) the results were IL-1B inflam inh inconclusive, DT40 TDP1 no CPT 16µM, Giardia kill inactive and TDP1 cell CPT inconclusive.
Screening NCCNc1ccc([N+](=O)[O-])c2cccnc12 returned IL-1B inflam inh inactive, DT40 TDP1 no CPT 20.6µM, Giardia kill inactive, ELG1 repair inh inactive, TDP1 cell CPT inconclusive and TDP1 inh inactive.
Screening COCCCn1c(N)c(C(=O)NCc2ccco2)c2nc3ccccc3nc21 returned IL-1B inflam inh inactive, DT40 TDP1 no CPT inconclusive, Giardia kill inactive, ELG1 repair inh inconclusive and TDP1 cell CPT inconclusive.
Screening COc1cccc2c1cc([N+](=O)[O-])c1c(C(=O)O)cc3c(c12)OCO3 returned IL-1B inflam inh -58, DT40 TDP1 no CPT 12µM!, Giardia kill inactive, TDP1 cell CPT 18µM! and TDP1 inh inactive.
O=C1/C(=C/c2ccccc2)C[C@@]2(O)[C@H]3Cc4ccc(O)c5c4[C@@]2(CCN3CC2CC2)C1O5 (stereo not given in full) was read as IL-1B inflam inh -108, DT40 TDP1 no CPT 2.6µM, Giardia kill inactive, ELG1 repair inh 18µM, TDP1 cell CPT 3.3µM and TDP1 inh inactive.
For N#CC1c2ccccc2-n2nncc2CN1Cc1cc(Cl)cc(Cl)c1 (stereo not given) the results were IL-1B inflam inh -102.2, DT40 TDP1 no CPT 1.84µM, Giardia kill inactive and TDP1 cell CPT 1.64µM.
Screening CC12CCC(=O)C=C1CCC1C2CCC2(C)C(O)CCC12 (stereo not given) returned IL-1B inflam inh inactive, DT40 TDP1 no CPT inconclusive, Giardia kill inactive, ELG1 repair inh inactive, TDP1 cell CPT 23.1µM and TDP1 inh inactive.
`c1ccc(C(c2ccccc2)N2CCN(c3ccc4ccccc4n3)CC2)cc1` gave IL-1B inflam inh inactive, DT40 TDP1 no CPT inconclusive, Giardia kill inactive, ELG1 repair inh inactive, TDP1 cell CPT inconclusive and TDP1 inh inconclusive.
For CCc1nccc2c1[nH]c1ccccc12 the results were IL-1B inflam inh inactive, DT40 TDP1 no CPT inconclusive, Giardia kill inactive, ELG1 repair inh inactive and TDP1 cell CPT inactive.
`COc1cccc(-c2cc(C(=O)Nc3cnn(Cc4ccc(Cl)cc4Cl)c3)no2)c1` gave DT40 TDP1 no CPT inconclusive, TDP1 cell CPT inconclusive and TDP1 inh inactive.
`CN1C[C@H](C(=O)N[C@]2(C)O[C@@]3(O)[C@@H]4CCCN4C(=O)[C@H](Cc4ccccc4)N3C2=O)CC2c3cccc4[nH]cc(c34)C[C@H]21` (stereo not given in full) gave IL-1B inflam inh inactive, DT40 TDP1 no CPT 18µM!, Giardia kill inactive, ELG1 repair inh inactive and TDP1 cell CPT inconclusive.
For Oc1ccc(-c2cccnc2)cc1CNC1CN2CCC1CC2 (stereo not given) the results were DT40 TDP1 no CPT inactive and TDP1 cell CPT inactive.
For COc1ccc(OCC(=O)N2CCN(Cc3cc(=O)n4nc(-c5ccc(OC)cc5)sc4n3)CC2)cc1 the results were DT40 TDP1 no CPT 21µM, TDP1 cell CPT 15µM and TDP1 inh inactive.
C[C@@]1(CO)[C@H](O)CC[C@@]2(C)[C@H]1CC[C@H]1C[C@@H]3C[C@@]12CC[C@]3(O)CO was read as DT40 TDP1 no CPT 0.13µM, ELG1 repair inh inactive, TDP1 cell CPT 0.1µM and TDP1 inh inactive.
CCCCCc1nc2ccccc2c(=O)n1-c1ccc(C)cc1 was read as DT40 TDP1 no CPT inconclusive and TDP1 cell CPT inactive.
